The values below come from ChEMBL document CHEMBL4513216, “Probing the Open Global Health Chemical Diversity Library for Multistage-Active Starting Points for Next-Generation Antimalarials” (ACS Infect Dis, 2020).

Hit rate of the full screen: of about 69,000 compounds, about 8,600 (12%) showed an effect of 50% or more. Many of the other results were omitted from the sample, so strong results are more common in it than they were.

In the experiment the test system is Plasmodium berghei. Kind of experiment: Screen against P. berghei liver stage (PbLuc), transformed with Luciferase, at 10uM. The format is functional, HepG2. The note with it: tested at 10 uM.
Consider `Cc1ccncc1C(=O)N1C[C@H]2CN(CC3CCC3)C[C@@]2(C(=O)O)C1`, for which the INHIBITION is given as 42.3%.

For the compound `Cc1cnn(CC(=O)N2CCCN(Cc3cnn(C(C)C)c3)CC2)c1`, the INHIBITION is reported as 33.7%.

Take `COc1ccccc1CC(=O)NC1CCCc2cn[nH]c21` (stereo not drawn): the INHIBITION came out at 8.31%.

Turning to `CCN1CCOC(CNCc2ccc(OCc3ccccn3)cc2)C1` (stereo not drawn), the INHIBITION is 3.5%.

`CN1CCCC1CCn1ccnc1-c1nc2ccccc2[nH]1` (stereo not drawn): the INHIBITION was found to be 53.9%.

For `COCCNc1nc(C)nc2c1CCN(CC1CCC(N)CC1)CC2` (stereo not drawn), the INHIBITION is given as 26.6%.

`CC(=O)N1CCCC1c1csc(Nc2cnccn2)n1` (stereo not drawn): the INHIBITION came to 13.5%.

In the case of `O=C(NCc1csc(Br)c1)c1cnccn1`, the INHIBITION is listed as -43.6%.

As for `CSc1nc2ccsc2c(=O)n1CC(=O)N(C)C1CCCCC1`, the INHIBITION was 26.6%.

Regarding `Cc1nc(CCNC2CCN(Cc3ccccc3)C2)sc1C` (stereo not drawn), the INHIBITION is 40.5%.

For `CC(=O)Nc1nc(C2CN(C(=O)C3CCC3)C2)cs1`, the INHIBITION is reported as 37.6%.

As for `CCc1cnc(CN(C(C)=O)C2CCN(CC3(O)CCCCC3)C2)o1` (stereo not drawn), the INHIBITION was found to be 5.9%.

Take `c1cc(CN2CCCN(c3ccc4cc[nH]c4n3)CC2)ccn1`: the INHIBITION is listed as 54.4%.

With `NCc1cccc(NC(=O)CCN2CCOCC2)c1`, the INHIBITION is reported as -5.1%.

`CCc1cc(N2CCN3CCCCC3C2)n2nccc2n1` (stereo not drawn): the INHIBITION worked out at 30.9%.

As for `CNc1nc(CNC(=O)Nc2cccc(-c3ncc(C)o3)c2)cs1`, the INHIBITION was determined as 20.1%.

`CCCN1CCCN(S(=O)(=O)c2cnc3onc(C)c3c2)CC1`: the INHIBITION came to 56.7%.

With `COCC(=O)N1CCN(S(=O)(=O)c2ccccc2)[C@H]2CS(=O)(=O)C[C@H]21`, the INHIBITION was 25.8%.

For `NCCC(=O)Nc1ccc(-c2ccccc2)cc1`, the INHIBITION was 14.5%.

`CN(CCc1ccccc1)Cc1c(C2CCNCC2)[nH]c2ncccc12`: the INHIBITION was determined as 58.95%.

For `Cc1nn2c(NC(=O)CSc3ncccn3)csc2nc1=O`, the INHIBITION came out at 3.77%.

Turning to `Cc1cccc(S(=O)(=O)N2CSCC2C(=O)NCC2CC2)c1` (stereo not drawn), the INHIBITION is given as -14.3%.

Take `c1cnnc(N2CCCC2CNc2ncnc3sccc23)c1` (stereo not drawn): the INHIBITION is listed as -19.6%.

`Cc1cnc(CN2CCN(C(C)c3nc(C4CC4)no3)CC2)cn1` (stereo not drawn): the INHIBITION was 24.7%.

For the compound `CC(=O)N1CCC12CCN(Cc1ccco1)CC2`, the INHIBITION is on record as 9.97%.

Turning to `CSc1ccc(CN2CCn3nc(CNC(C)=O)cc3C2)cc1`, the INHIBITION came to -89.3%.

With `COc1ccc(F)cc1NC(=O)NCC1(C)COC1`, the INHIBITION is 25.25%.

On to `CC1(C)CCN(Cc2ccccc2-c2nc(C(C)(C)C)cc(=O)[nH]2)C1`, for which the INHIBITION was 57.3%.

As to `Cn1ccnc1C(=O)N1CCCC(Cn2cc(CO)nn2)C1` (stereo not drawn), the INHIBITION is listed as 47.6%.

As to `CCN(C)C(=O)Cn1c(-c2ccco2)nn(-c2ccccc2OC)c1=O`, the INHIBITION is 33.3%.

For `COc1ncc(NCc2ccc(C#N)cc2)cc1C(N)=O`, the INHIBITION is listed as 8.12%.

Turning to `CCC1CN(C(=O)CN2CCN(c3nccc(OC)n3)CC2)CCO1` (stereo not drawn), the INHIBITION is given as -28.4%.

`COc1cc2nc(C)n(CC(=O)NCCCO)c(=O)c2cc1OC`: the INHIBITION is reported as -5.01%.
